Source: PubChem BioAssay
Values without a mark were called inactive. How the calls were made is not given here.

molecular target: Pantothenate synthetase (Mycobacterium tuberculosis (strain ATCC 25618 / H37Rv)) (UniProt P9WIL5); test: Coupled enzyme confirmation of inhibitors against recombinant Mtb PanC (AID 375); conditions: coupled enzyme assay; at 10 µM, hits give high values;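 further: 0% = full reaction with vehicle and 100% = no enzyme background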
Sequence (P9WIL5 whole entry, looked up): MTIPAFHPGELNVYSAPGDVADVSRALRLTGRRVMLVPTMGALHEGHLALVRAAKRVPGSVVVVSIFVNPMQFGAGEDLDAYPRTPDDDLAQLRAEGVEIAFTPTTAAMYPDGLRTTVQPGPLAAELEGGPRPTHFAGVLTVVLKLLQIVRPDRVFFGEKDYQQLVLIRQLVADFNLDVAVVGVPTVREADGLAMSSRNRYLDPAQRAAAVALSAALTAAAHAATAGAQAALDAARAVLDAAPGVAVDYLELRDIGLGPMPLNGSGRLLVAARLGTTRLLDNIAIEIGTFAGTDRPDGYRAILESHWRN

Row | Structure (SMILES) | inhibition [%]
1 | COC(=O)C1=C(CSCc2ccco2)NC(=O)NC1c1cc(C)ccc1C (stereo not given) | 3
2 | CC1CN(c2nc3ccccc3nc2C(C#N)C(=O)NCc2ccc3c(c2)OCO3)CC(C)O1 (stereo not given) | 0
3 | Cc1ccc(N=C2NC(=O)CS2)c(C)c1 | 0
4 | COc1ccc(C2=Nn3c(nnc3-c3cccnc3)SC2)cc1 | 0
5 | NS(=O)(=O)c1ccc(C(=O)O)cc1 | 0
6 | C=CCn1c(SCC(=O)C(C)(C)C)nnc1-c1ccccn1 | 3
7 | CN1CCN2c3ccccc3Cc3ccccc3C2C1 (stereo not given) | 0
8 | CCn1c(SC)nc2c(c1=O)SC(C)C2 (stereo not given) | 0
9 | C/C(=N\O)C(=O)NCc1ccccn1 | 4
10 | O=C(COc1ccccc1)NCCSCc1ccco1 | 0
11 | COc1ccc(CCN2CCC(Nc3nc4ccccc4n3Cc3ccc(F)cc3)CC2)cc1 | 2
12 | Cc1ccc(CCP(=O)(O)CN2CCOCC2)cn1 | 0
13 | COC1=CC(=O)CC(C)C12Oc1c(Cl)c(OC)cc(OC)c1C2=O (stereo not given) | 0
14 | Cc1cc(C)n2nc(S(=O)(=O)N(C)Cc3ccccc3)nc2n1 | 0
15 | CCOc1ccccc1Nc1nnc(SCC(=O)N2CCCC2)s1 | 0
16 | Cc1nc2c3cnn(-c4ccccc4)c3ncn2n1 | 7
17 | O=S(=O)(c1ccccc1)N1CCN(C2CCCCCCC2)CC1 | 8
18 | Cn1c(=N)c(S(=O)(=O)c2ccc(Cl)cc2)cc2c(=O)n3ccccc3nc21 | 0
19 | COc1ccc2c(c1)Sc1ccccc1N2CCN(C)C | 3
20 | CC1CCCN(C(=O)c2cc3c(-c4ccc(Cl)cc4)nn(C)c3s2)C1 (stereo not given) | 4

Row | Structure (SMILES) | inhibition [%]
21 | CCOc1ccc(NC(=O)C2CC(=O)N(CC)C(=Nc3ccc4c(c3)OCO4)S2)cc1 (stereo not given) | 3
22 | Cc1nc2ccc(S(=O)(=O)NCC(=O)O)cc2s1 | 4
23 | CCC(C(=O)NC1CCCC1)N(Cc1ccco1)C(=O)Cn1nnc(-c2ccc(C)cc2)n1 (stereo not given) | 5
24 | Cc1ccc(Cl)cc1N1CCN(C(=O)c2cn(C)c(=O)c3c2c2ccccc2n3C)CC1 | 3
25 | CC1=C(C(N)=O)C(c2ccc(Cl)cc2Cl)n2ncnc2N1 (stereo not given) | 0
26 | CCC1CCCCN1CCNS(=O)(=O)c1ccc2c(c1)oc(=O)n2C (stereo not given) | 1
27 | CN(C)CCCN1c2ccccc2CCc2ccc(Cl)cc21 | 1
28 | N#Cc1cc2c(nc1SCC(=O)Nc1sc3c(c1C#N)CCC3)CCCCC2 | 0
29 | CC(C)CCNC(=O)CCNS(=O)(=O)c1ccc(Cl)cc1 | 0
30 | O=C1CC(c2cccc(Cl)c2)Cc2nc(N3CCN(c4ccccc4)CC3)ncc21 (stereo not given) | 0
31 | COCCN(C(=O)Cn1nnc2ccccc21)C(C(=O)NC1CCCC1)c1cc(OC)ccc1OC (stereo not given) | 6
32 | O=C(C1=C(O)C(=O)N(c2ncccn2)C1c1cccc(Cl)c1)c1ccco1 (stereo not given) | 0
33 | CN(C)S(=O)(=O)c1ccc(Oc2ccc(S(=O)(=O)N(C)C)cc2)cc1 | 4
34 | CCCc1cc(=O)[nH]c(Nc2ccc(OC)c(Cl)c2)n1 | 3
35 | CC1CCCCN1CCNC(=O)C1CCN(S(=O)(=O)c2cccc3cccnc23)CC1 (stereo not given) | 0
36 | CCOC(=O)Cn1c(N2CCOCC2)nc2c1c(=O)[nH]c(=O)n2C | 5
37 | Cc1ccc2c(COn3nnc4ccc(S(=O)(=O)N(C)C)cc43)cc(=O)oc2c1C | 3
38 | COc1ccc(CC(=O)OCC(=O)NC(=O)NC2CCCCC2)cc1 | 7
39 | Cc1nc2ccccc2cc1O | 0
40 | CCC(C)(C)n1nnnc1C(c1cc2cc(OC)ccc2[nH]c1=O)N1CCc2ccccc21 (stereo not given) | 0
